# Results published in the supplement of paper PMC8728848.
# The sample as a whole holds a higher share of the strongest signals than the screen did.
# How the values were obtained:
# Assay in all cases: glycan array binding signal (z-score within array); higher = stronger binding
# Fuc(a1-2)Gal6S(b1-4)Glc = details: glycan notation: IUPAC condensed, linker removed
# How it was run: (§1)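 The binding signal is a Z-score computed within each array. Data were drawn from 3228 arrays in the Consortium for Functional Glycomics database, restricted to those with a known protein sequence. Scores were averaged over arrays of the same protein sequence at different concentrations or buffers, and over linkers, and negative values can be taken as non-binding.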
# [1] = tested on: Fuc(a1-2)[Gal(a1-3)]Gal(b1-3)GlcNAc(b1-2)Man(a1-3)[Fuc(a1-2)[Gal(a1-3)]Gal(b1-3)GlcNAc(b1-2)Man(a1-6)]Man(b1-4)GlcNAc(b1-4)GlcNAc; details: glycan notation: IUPAC condensed, linker removed
# How it was run: as §1
# Fuc(a1-2)Gal = details: glycan notation: IUPAC condensed, linker removed
# How it was run: as §1
# [2] = tested on: Fuc(a1-2)[Gal(a1-3)]Gal(b1-4)GlcNAc(b1-2)Man(a1-3)[Fuc(a1-2)[Gal(a1-3)]Gal(b1-4)GlcNAc(b1-2)Man(a1-6)]Man(b1-4)GlcNAc(b1-4)[Fuc(a1-6)]GlcNAc; details: glycan notation: IUPAC condensed, linker removed
# How it was run: as §1
# [3] = tested on: Fuc(a1-2)[Gal(a1-3)]Gal(b1-4)GlcNAc(b1-3)GalNAc; details: glycan notation: IUPAC condensed, linker removed
# How it was run: as §1
# [4] = tested on: Fuc(a1-2)[Gal(a1-3)]Gal(b1-4)GlcNAc(b1-3)[Fuc(a1-2)[Gal(a1-3)]Gal(b1-4)GlcNAc(b1-6)]GalNAc; details: glycan notation: IUPAC condensed, linker removed
# How it was run: as §1
# [5] = tested on: Fuc(a1-2)[Gal(a1-3)]Gal(b1-4)Glc; details: glycan notation: IUPAC condensed, linker removed
# How it was run: as §1
# [6] = tested on: Fuc(a1-2)[Gal(a1-4)]Gal(b1-4)GlcNAc; details: glycan notation: IUPAC condensed, linker removed; mutation: R125K
# How it was run: as §1
# Fuc(a1-2)[Gal(a1-3)]Gal = details: glycan notation: IUPAC condensed, linker removed
# How it was run: as §1
# Chain of Avaren (Actinomycete K97) (chain, as listed by the source): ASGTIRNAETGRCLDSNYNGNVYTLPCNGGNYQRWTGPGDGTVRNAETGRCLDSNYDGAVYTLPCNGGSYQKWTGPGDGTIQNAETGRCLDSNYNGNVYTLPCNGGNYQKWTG
# Chain of CHI3L1 (Homo sapiens), P36222 (P36222 whole entry): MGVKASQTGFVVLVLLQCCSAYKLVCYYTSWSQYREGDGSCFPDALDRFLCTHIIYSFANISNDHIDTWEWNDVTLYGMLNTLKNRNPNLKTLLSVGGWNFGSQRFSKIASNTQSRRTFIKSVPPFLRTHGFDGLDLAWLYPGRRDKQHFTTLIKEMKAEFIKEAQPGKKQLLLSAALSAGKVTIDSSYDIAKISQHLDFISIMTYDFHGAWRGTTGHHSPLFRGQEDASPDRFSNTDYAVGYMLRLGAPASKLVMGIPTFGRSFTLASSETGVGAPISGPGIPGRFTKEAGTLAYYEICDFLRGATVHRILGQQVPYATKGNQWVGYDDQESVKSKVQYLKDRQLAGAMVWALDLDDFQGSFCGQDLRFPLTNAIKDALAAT
# Chain of Aggrecan (Rattus norvegicus), NP_071526 (chain, as listed by the source): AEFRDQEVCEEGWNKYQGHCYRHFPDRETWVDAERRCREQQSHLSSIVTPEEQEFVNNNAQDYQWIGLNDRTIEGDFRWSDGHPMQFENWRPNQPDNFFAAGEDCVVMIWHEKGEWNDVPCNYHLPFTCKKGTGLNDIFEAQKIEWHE
# Chain of Regenerating Gene IV (Homo sapiens), Q9BYZ8 (Q9BYZ8 whole entry, looked up): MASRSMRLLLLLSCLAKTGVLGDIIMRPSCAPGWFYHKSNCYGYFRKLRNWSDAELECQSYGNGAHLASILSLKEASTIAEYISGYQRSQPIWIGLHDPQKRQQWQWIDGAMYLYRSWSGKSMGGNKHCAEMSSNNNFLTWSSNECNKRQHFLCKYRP
# Chain of PILRa (Mus musculus), Q2YSF3 (Q2YSF3 entry or part of it): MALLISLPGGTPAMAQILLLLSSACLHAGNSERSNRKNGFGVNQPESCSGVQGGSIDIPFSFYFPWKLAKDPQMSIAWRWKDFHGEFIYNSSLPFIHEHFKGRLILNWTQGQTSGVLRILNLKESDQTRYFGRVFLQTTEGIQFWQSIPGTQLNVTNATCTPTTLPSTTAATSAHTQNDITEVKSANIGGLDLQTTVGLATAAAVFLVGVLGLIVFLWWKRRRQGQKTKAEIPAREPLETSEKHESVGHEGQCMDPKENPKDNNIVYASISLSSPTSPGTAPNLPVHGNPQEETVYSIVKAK
# Chain of SRLC (Mus musculus), Q8VIF6 (Q8VIF6 other isoform, or with tags, fused parts or gaps): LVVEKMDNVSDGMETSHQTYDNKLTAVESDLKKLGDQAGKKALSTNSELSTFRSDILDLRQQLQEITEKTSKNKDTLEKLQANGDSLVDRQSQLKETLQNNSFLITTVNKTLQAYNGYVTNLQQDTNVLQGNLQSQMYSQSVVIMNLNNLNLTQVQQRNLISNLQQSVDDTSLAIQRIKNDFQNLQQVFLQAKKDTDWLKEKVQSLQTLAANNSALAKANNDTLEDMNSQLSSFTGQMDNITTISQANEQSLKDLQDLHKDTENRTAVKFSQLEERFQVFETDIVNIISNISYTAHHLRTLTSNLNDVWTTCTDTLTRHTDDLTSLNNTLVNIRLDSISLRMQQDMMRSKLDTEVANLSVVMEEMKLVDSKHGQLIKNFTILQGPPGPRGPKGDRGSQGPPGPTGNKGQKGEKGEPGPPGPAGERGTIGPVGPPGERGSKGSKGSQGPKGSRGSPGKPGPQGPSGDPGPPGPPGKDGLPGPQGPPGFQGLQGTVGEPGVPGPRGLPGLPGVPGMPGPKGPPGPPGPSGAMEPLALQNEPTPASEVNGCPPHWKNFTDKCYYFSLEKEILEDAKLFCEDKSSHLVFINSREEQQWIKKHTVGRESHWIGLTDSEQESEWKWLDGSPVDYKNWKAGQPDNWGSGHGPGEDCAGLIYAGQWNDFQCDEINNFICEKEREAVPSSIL
# Chain of 6RG (Lolium perenne) (chain, as listed by the source): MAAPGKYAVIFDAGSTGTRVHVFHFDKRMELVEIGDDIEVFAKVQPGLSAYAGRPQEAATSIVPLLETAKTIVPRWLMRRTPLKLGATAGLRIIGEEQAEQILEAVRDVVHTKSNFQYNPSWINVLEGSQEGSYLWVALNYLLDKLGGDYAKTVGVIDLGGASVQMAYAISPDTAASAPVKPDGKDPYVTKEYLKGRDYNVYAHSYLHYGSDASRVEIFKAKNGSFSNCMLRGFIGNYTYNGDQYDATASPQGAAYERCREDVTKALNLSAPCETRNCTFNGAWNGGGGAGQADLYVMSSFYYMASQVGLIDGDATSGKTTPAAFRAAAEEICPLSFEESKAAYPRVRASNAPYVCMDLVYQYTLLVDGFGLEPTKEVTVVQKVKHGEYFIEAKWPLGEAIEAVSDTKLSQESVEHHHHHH
# Chain of PILRb (Mus musculus), Q2YSF2 (Q2YSF2 entry or part of it): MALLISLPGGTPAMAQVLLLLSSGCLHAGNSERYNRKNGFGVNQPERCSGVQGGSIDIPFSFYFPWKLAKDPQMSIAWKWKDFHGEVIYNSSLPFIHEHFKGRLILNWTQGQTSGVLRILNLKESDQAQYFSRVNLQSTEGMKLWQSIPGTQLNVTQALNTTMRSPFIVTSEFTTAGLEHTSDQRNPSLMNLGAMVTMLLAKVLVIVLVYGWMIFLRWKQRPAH
substance,measurement,setting,value
Avaren (Actinomycete K97),glycan array binding signal (z-score),Fuc(a1-2)Gal6S(b1-4)Glc,-0.124
same,glycan array binding signal (z-score),[1],-0.036
"Regenerating Gene IV (Homo sapiens), Q9BYZ8",glycan array binding signal (z-score),Fuc(a1-2)Gal,0.024
6RG (Lolium perenne),glycan array binding signal (z-score),Fuc(a1-2)Gal,-0.033
"CHI3L1 (Homo sapiens), P36222",glycan array binding signal (z-score),[2],-0.116
"PILRa (Mus musculus), Q2YSF3",glycan array binding signal (z-score),[3],-0.185
MpAFP RI GFP (Marinomonas primoryensis),glycan array binding signal (z-score),[4],-0.23
"Siglec-8 (Homo sapiens), Q9NYZ4",glycan array binding signal (z-score),[4]; mutation: R125K,2.31
same,glycan array binding signal (z-score),[5],0.008
same,glycan array binding signal (z-score),[6],-0.066
"PILRb (Mus musculus), Q2YSF2",glycan array binding signal (z-score),[5],-0.137
"SRLC (Mus musculus), Q8VIF6",glycan array binding signal (z-score),Fuc(a1-2)[Gal(a1-3)]Gal,-0.233
"Aggrecan (Rattus norvegicus), NP_071526",glycan array binding signal (z-score),Fuc(a1-2)[Gal(a1-3)]Gal,-0.088
